# Results reported in PubChem BioAssay (NCI).
# This is part of a sample that, as a whole, favours compounds with a hit. Of some 83,000 tested, about 20% had one in any assay.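 Assay: single dose, 48 h. Readout: percent growth (0 = no net growth; negative = cell death). Active: <10.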 Values without a mark were called inactive. Activity calls are given as the source filed them.
# How the values were obtained:
# Assay in all cases: NCI-60 one-dose screen, 48 h (100 = growth as untreated, 0 = no growth, -100 = all killed)
# SR leukemia = conditions: 10 µM unless noted
# RPMI-8226 leukemia = conditions: 10 µM unless noted
# OVCAR-5 ovarian = conditions: 10 µM unless noted
# OVCAR-4 ovarian = conditions: 10 µM unless noted
# SK-OV-3 ovarian = conditions: 10 µM unless noted
# IGROV1 ovarian = conditions: 10 µM unless noted
# OVCAR-3 ovarian = conditions: 10 µM unless noted
# HS 578T breast = conditions: 10 µM
# NCI/ADR-RES ovarian = conditions: 10 µM unless noted
# T-47D breast = conditions: 10 µM unless noted
# BT-549 breast = conditions: 10 µM unless noted
# MDA-MB-435 melanoma = conditions: 10 µM unless noted
# SW-620 colon = conditions: 10 µM unless noted
# MCF7 breast = conditions: 10 µM unless noted
# HCT-116 colon = conditions: 10 µM unless noted
# HCC-2998 colon = conditions: 10 µM
# KM12 colon = conditions: 10 µM unless noted
# OVCAR-8 ovarian = conditions: 10 µM unless noted
SMILES,growth (SR leukemia),growth (RPMI-8226 leukemia),growth (OVCAR-5 ovarian),growth (OVCAR-4 ovarian),growth (SK-OV-3 ovarian),growth (IGROV1 ovarian),growth (OVCAR-3 ovarian),growth (HS 578T breast) [%],growth (NCI/ADR-RES ovarian),growth (T-47D breast),growth (BT-549 breast),growth (MDA-MB-435 melanoma),growth (SW-620 colon),growth (MCF7 breast),growth (HCT-116 colon),growth (HCC-2998 colon),growth (KM12 colon),growth (OVCAR-8 ovarian)
COc1ccc2c(c1OC)C(=O)O[C@@H]2[C@H]1c2c(c(C#CC#Cc3ccc(F)c(F)c3)c3c(c2OC)OCO3)CCN1C,60.2%,67.3%,96.5%,99.9%,76%,90.1%,104%,101,89.3%,69.6%,78.2%,89.7%,104%,94%,59.8%,88.5%,83%,
COCCN1CCN(Cc2ccc(-c3n[nH]c4c3C(=O)c3c(NC(=O)NN5CCOCC5)cccc3-4)cc2)CC1,-10.3% (active),-37.4% (active),9.54% (active),-0.503% (active),-7.89% (active),-10.9% (active),9.5% (active),,5% (active),12.7%,-24.2% (active),-46.4% (active),-25% (active),-33.2% (active),-48.2% (active),-35.8% (active),-66.3% (active),
Cc1ccc(-c2cc3c(SCC(=O)Nc4cc(C(F)(F)F)ccc4Cl)nccn3n2)cc1,-10.2% (active),-12.5% (active),84.7%,38.1%,84.3%,52.7%,82.3%,87,42.5%,101%,81.2%,38.7%,18.2%,14.7%,14.7%,19.5%,,
CCOc1cc2ncc(C#N)c(Nc3ccc(OCc4ccccn4)c(Cl)c3)c2cc1NC(=O)/C=C/CN(C)C,-6.61% (active),-7.58% (active),,-73.6% (active),-10.6% (active),-62.5% (active),47.5%,,-10.8% (active),15.9%,39.4%,-87.7% (active),-63.9% (active),-6.35% (active),-81.2% (active),50.8%,-60% (active),-7.74% (active)
Cn1cc(-c2ccc(F)c(C(F)(F)F)c2)nc1C1CCN(c2ncnc3[nH]ncc23)CC1,55.4%,82.3%,,80.4%,55.5%,55.2%,89.6%,,61.2%,25.8%,43.1%,93.3%,89.2%,61.4%,68.9%,95.5%,73.5%,47.8%
COc1cnc2c(c1)C(=O)c1c-2n(CCCN2CCOCC2)c(=O)c2cc(Cl)ccc12,7.63% (active),9.78% (active),69.1%,41.6%,10.7%,43.2%,25.8%,,19.2%,10%,43.6%,47.5%,21.3%,10.4%,8.51% (active),53.6%,,
Cc1cccc(C)c1N1C(c2ccccc2)=NNC12C=CC(=O)c1c(O)cccc12 (stereo not drawn),56.9%,75.6%,,70.5%,86%,83.3%,51.7%,,70.3%,96.2%,44.7%,-90.1% (active),103%,78.7%,45.3%,98.5%,75.9%,69.6%
O=C(c1ccc(F)c(F)c1Nc1ccc(I)cc1F)N1CC(O)([C@@H]2CCCCN2)C1,-15.2% (active),26.7%,,27.8%,29.2%,2.25% (active),58.7%,,39.7%,11.8%,47.1%,21%,17.5%,14.1%,5.24% (active),-51.9% (active),12.1%,47.9%
C=CC(=O)Nc1cc2c(Nc3ccc(F)c(Cl)c3)ncnc2cc1C#CC(C)(C)N1CCN(C)CC1,-14.2% (active),-34.2% (active),,-96.2% (active),-96.6% (active),-73.9% (active),-96.7% (active),,-52.2% (active),-81.5% (active),-94% (active),-98.1% (active),-78% (active),-65.2% (active),-92.6% (active),-81.5% (active),-90.2% (active),-73.5% (active)
C=CC[n+]1c(/C=C/C=C2\N(C)c3ccccc3C2(C)C)sc2ccc(OC)cc21,11.7%,1.33% (active),22.4%,25.1%,-13.8% (active),40.9%,13.3%,53.6,71.7%,12.1%,14.6%,12.8%,19.9%,6.97% (active),11.6%,30.2%,13.4%,
CNC(=O)c1nn(C)c2c1C(C)(C)Cc1cnc(Nc3ccc(N4CCN(C)CC4)cc3)nc1-2,-1.85% (active),0.421% (active),,12.9%,-16.9% (active),2.47% (active),20.7%,,9.88% (active),-5.71% (active),5.23% (active),21.1%,11.5%,10.4%,0.153% (active),10.4%,0.555% (active),8.9% (active)
N#Cc1c(C(F)(F)F)cc(Nc2ccc3nc(NCCN4CCCC4)oc3c2)n2c1nc1ccccc12,0.701% (active),44.6%,137%,64.2%,89.9%,79.6%,91.6%,100,86.5%,66.9%,72.3%,90.8%,37.4%,38.9%,17.9%,68%,73.9%,
CCn1c(-c2nonc2N)nc2c(C#CC(C)(C)O)ncc(OC[C@H]3CCCNC3)c21,29.3%,91.7%,108%,68.5%,15%,23.9%,41.3%,,95.6%,66.7%,49.6%,75.3%,46.1%,15.6%,44.5%,81.4%,35.9%,
O=S1(=O)OC(c2cc(Cl)c(O)c(Br)c2)(c2cc(Cl)c(O)c(Br)c2)c2ccccc21,92.4%,102%,100%,101%,109%,95.6%,115%,94.1,102%,114%,,124%,99.6%,104%,96.7%,103%,106%,
CC(C)(C)c1nc(-c2cccc(NS(=O)(=O)c3c(F)cccc3F)c2F)c(-c2ccnc(N)n2)s1,50.4%,75.5%,,114%,71.9%,64.5%,103%,,95.5%,92.6%,118%,87.3%,73.3%,79.7%,48.1%,85.1%,44.6%,94.7%
Cc1cccc(Cl)c1NC(=O)c1cnc(Nc2cc(N3CCOCC3)cc(S(C)(=O)=O)c2)s1,43.3%,70.5%,,53.8%,-23.8% (active),-49.1% (active),32.1%,,64.4%,-15.6% (active),66.7%,69.9%,,65%,13.2%,,87.8%,-2.17% (active)
CCc1nc2cc(F)c(/C=C/C(=O)NO)cc2c(=O)n1CCc1ccccc1,15.1%,11%,23.6%,15.4%,1.17% (active),32.2%,7.99% (active),43.3,2.43% (active),2.26% (active),28.8%,23.8%,9.97% (active),12.3%,5.01% (active),37.3%,25.6%,
